# Results from PubChem BioAssay (NCI).
# About 83,000 compounds went through this panel and 20% of them were active in at least one assay; those are over-represented in the sample as a whole.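 Results are percent growth after 48 hours of single-concentration exposure. 100 means growth as in untreated cells, lower positive values show inhibition; negative values down to -100 show cell death.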 Unmarked numbers belong to inactive results. Activity calls are given as the source filed them. The calls were made as follows: active = growth percent below 10; inactive = the rest.
# What was measured:
# Assay in all cases: NCI-60 one-dose screen, 48 h (100 = growth as untreated, 0 = no growth, -100 = all killed)
# Conditions in all cases: 10 µM unless noted
# NCI-H23 lung = test system: NCI-H23 lung
# NCI-H226 lung = test system: NCI-H226 lung
# NCI-H322M lung = test system: NCI-H322M lung
# HOP-62 NSCLC = test system: HOP-62 NSCLC
# HOP-92 NSCLC = test system: HOP-92 NSCLC
# NCI-H522 lung = test system: NCI-H522 lung
# A549/ATCC NSCLC = test system: A549/ATCC NSCLC
# 786-0 renal = test system: 786-0 renal
# COLO 205 colon = test system: COLO 205 colon
# NCI-H460 lung = test system: NCI-H460 lung
Compound,growth (NCI-H23 lung),growth (NCI-H226 lung),growth (NCI-H322M lung) [%],growth (HOP-62 NSCLC) [%],growth (HOP-92 NSCLC),growth (NCI-H522 lung),growth (A549/ATCC NSCLC) [%],growth (786-0 renal),growth (COLO 205 colon) [%],growth (NCI-H460 lung)
C[C@H]1[C@H](C)CC[C@]2(C(=O)NCC#CCN3CCN(C)CC3)CC[C@]3(C)C(=CC[C@@H]4[C@@]5(C)Cc6c([nH]c7ccccc67)C(C)(C)[C@@H]5CC[C@]43C)[C@H]12,100%,100%,92.8,93.1,63.8%,82.6%,69.7,66.9%,53.1,
O=C(Cn1c[n+](CC(=O)c2ccc([N+](=O)[O-])cc2)c2ccccc21)Nc1cccc2cccnc12,50.9%,80.7%,96,95.5,28%,47.1%,14.3,,23.9,77.7%
COc1ccc(C(=O)c2cc(C)c(OC)c(C)c2)c(OC)c1OC(=O)C(Cl)Cl,29.2%,6.91% (active),42.8,17.4,21.7%,-10.8% (active),11,13.1%,73.5,
COC(=O)CNC(=O)[C@]12CCC(C)(C)C[C@H]1C1=CC[C@@H]3[C@@]4(C)Cc5c([nH]c6ccccc56)C(C)(C)[C@@H]4CC[C@@]3(C)[C@]1(C)CC2,92.9%,83.5%,91.6,87.8,101%,80.5%,50.4,91.6%,87,
CCCCCCNC(=O)Nc1ccc2cc3ccc(NC(=O)NCCCCCC)cc3nc2c1,-39% (active),79.5%,,18.1,68.9%,-67.1% (active),23.7,27.5%,,-11.9% (active)
NS(=O)(=O)c1ccc(Cn2c(SCC(=O)N/N=C/c3ccccc3O)nc3ccccc3c2=O)cc1,63.2%,57%,46.8,35.5,54%,-1.28% (active),69.4,71.1%,29.1,
CCN1Cc2nc3sc(C)c(C)c3c(=O)n2C=C1C,46.8%,77.8%,69,32.6,-14.7% (active),38.5%,86.8,16.8%,111,
CC(=O)N1N=C(c2ccc(-n3ccc(C(F)(F)F)n3)c(F)c2)CC1c1ccc[nH]1 (stereo not drawn),100%,106%,110,112,130%,77.2%,104,102%,122,
N#C/C(=C\c1c(-c2ccccc2)[nH]c2ccccc12)C(=O)c1ccc(Cl)cc1,36.9%,69%,61.8,41.4,55.2%,35.3%,48.8,44.6%,41.6,
CCOC(=O)C1=C(C)NC(SCc2cc(=O)oc3ccc(F)cc23)=N[C@@H]1c1cccc2ccccc12,94.3%,103%,102,90.8,86.7%,84.8%,98.9,93.4%,108,
O=C1OC(Cc2ccccc2)C1c1ccccc1 (stereo not drawn),106%,102%,110,104,104%,89.7%,95.9,102%,109,
CCCN1[C@@H]2CC[C@H]1/C(=C\c1ccc(OC)c(OC)c1)C(=O)/C2=C/c1ccc(OC)c(OC)c1,23.8%,67.3%,46.7,68.2,39.8%,47.8%,49.3,63.8%,51.4,
CCOC(=O)CCN(CC(C)C)C(=S)Nc1ccccc1,98.8%,107%,107,120,110%,101%,101,101%,113,
Oc1ccc(C2c3ccccc3Oc3ccccc32)c2cccnc12,30.3%,4.5% (active),24.3,19.8,43.1%,25%,12.2,-18.4% (active),,
COc1ccc(-c2nc3sccn3c2/C=C/C(=O)c2ccc3c(c2)OCO3)cc1,99.7%,84.7%,88.5,97.5,82.8%,57.8%,95,96.8%,211,
